Compounds with a hit are over-represented: about 4.6% of the library has one in this group of screens.
FAS-TE inh – FAS thioesterase (human) inhibition. P49327. recombinant FAS-TE, OMFH fluorogenic substrate, fluorescence endpoint. inhibition, % at 15 µM. 360,000 tested, 0.67% active. AID 602261;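 active = compounds whose normalised, plate-corrected inhibition of enzyme fluorescence in the single-dose primary screen is 50% or more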;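 also: 0% = DMSO with enzyme and 100% = substrate without enzyme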
Target sequence (P49327 whole entry, looked up): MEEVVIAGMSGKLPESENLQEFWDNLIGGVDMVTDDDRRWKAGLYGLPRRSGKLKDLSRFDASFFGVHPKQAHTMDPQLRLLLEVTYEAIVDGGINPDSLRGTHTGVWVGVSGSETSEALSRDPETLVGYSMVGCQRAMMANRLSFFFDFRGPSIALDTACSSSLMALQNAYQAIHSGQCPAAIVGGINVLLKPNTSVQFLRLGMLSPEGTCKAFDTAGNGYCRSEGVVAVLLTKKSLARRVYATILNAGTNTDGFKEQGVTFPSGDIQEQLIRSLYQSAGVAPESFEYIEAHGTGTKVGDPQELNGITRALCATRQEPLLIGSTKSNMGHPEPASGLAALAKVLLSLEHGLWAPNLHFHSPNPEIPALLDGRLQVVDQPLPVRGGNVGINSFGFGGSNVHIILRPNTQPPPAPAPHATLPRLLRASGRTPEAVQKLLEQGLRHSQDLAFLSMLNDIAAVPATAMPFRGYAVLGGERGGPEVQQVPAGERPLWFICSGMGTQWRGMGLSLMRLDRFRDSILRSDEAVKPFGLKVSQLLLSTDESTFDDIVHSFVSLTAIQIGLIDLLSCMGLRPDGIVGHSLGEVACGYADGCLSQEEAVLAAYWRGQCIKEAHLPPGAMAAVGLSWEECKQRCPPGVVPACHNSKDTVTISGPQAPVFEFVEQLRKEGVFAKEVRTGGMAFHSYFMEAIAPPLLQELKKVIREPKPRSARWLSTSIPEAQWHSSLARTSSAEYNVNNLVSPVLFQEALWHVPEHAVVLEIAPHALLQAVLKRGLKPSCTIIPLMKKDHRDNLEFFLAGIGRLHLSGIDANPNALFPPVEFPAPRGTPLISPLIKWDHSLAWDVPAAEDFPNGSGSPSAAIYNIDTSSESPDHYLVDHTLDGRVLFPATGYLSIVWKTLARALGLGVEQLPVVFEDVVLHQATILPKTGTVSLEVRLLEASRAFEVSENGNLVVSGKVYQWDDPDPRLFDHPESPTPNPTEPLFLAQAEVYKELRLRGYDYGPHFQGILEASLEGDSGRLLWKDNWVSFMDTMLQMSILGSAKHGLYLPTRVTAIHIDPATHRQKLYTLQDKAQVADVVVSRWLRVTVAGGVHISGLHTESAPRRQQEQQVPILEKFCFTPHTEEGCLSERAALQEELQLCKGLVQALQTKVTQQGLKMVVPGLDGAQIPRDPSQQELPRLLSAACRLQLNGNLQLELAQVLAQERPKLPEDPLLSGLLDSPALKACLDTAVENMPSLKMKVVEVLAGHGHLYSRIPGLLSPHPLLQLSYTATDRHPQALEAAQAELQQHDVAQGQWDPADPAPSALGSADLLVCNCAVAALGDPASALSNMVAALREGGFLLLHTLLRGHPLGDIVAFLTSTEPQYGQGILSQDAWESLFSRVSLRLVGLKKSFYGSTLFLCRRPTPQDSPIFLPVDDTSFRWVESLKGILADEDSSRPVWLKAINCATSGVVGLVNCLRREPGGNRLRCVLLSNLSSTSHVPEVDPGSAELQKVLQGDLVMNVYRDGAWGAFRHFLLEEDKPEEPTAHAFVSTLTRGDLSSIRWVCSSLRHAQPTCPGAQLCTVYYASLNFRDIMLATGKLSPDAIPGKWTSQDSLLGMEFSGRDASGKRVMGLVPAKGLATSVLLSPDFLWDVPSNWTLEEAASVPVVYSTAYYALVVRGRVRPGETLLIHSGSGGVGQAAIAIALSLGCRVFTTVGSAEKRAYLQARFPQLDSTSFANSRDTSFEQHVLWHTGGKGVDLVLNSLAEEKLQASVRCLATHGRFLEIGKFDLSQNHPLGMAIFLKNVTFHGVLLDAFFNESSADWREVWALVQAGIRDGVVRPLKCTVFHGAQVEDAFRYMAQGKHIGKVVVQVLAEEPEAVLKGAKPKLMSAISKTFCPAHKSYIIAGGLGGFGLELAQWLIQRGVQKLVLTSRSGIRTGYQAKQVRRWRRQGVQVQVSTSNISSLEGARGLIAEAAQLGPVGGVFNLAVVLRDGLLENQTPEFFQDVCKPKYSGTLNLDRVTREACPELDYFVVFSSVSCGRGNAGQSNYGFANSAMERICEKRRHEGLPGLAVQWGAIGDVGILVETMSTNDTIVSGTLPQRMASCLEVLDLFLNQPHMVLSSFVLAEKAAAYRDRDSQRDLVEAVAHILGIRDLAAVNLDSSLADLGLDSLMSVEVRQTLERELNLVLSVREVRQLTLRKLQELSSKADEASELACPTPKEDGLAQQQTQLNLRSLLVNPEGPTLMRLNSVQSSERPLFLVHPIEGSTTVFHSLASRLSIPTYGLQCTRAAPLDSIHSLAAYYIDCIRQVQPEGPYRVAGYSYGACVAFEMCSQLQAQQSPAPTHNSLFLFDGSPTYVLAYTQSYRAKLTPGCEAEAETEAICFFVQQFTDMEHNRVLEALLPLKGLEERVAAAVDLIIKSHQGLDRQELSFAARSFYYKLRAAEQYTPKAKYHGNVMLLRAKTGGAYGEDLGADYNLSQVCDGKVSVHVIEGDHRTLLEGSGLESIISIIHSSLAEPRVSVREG
ADAM10 inh – inhibits human ADAM10 | O14672 | AID 720582 | recombinant ADAM10, EDANS/DABCYL FRET peptide cleavage, 3 h | inhibition, % at 7 µM | 370,000 tested, 0.62% active;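 active = inhibition above a per-campaign cutoff equal to the mean of compounds falling between control-based bounds plus 3 SD, cut at about 20% in these data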;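 also: 0% = DMSO wells while the 100% control is not disclosed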
proKLK7 act – activators of human kallikrein-7 zymogen; purified proKLK7, EDANS-DABCYL substrate fluorescence; 100% is mature enzyme control, 0% vehicle; P49862; activation, % at 7 µM; 370,000 tested, 0.9% active; AID 652039;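 active = activation above the mean of all tested compounds plus 3 SD, computed per campaign excluding outliers beyond control limits, cut at about 13% in these data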
ADAM17 inh – inhibits human ADAM17; P78536; recombinant ADAM17, EDANS/DABCYL FRET peptide cleavage; inhibition, % at 6.95 µM; 370,000 tested, 0.83% active;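 active = inhibition above the mean of compounds lying between control limits plus 3 SD, set per campaign, cut at about 8.5% in these data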;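 also: 0% = DMSO-only wells as the low control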
GRIN3A LBD mod – NR3A (human) ligand-binding domain modulation; NR3A LBD differential scanning fluorimetry, Tm shift; 0% = protein alone, 100% = glycine-bound protein; Tm shift relative to glycine control, % at 25 µM; 340,000 tested, 2.5% active;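 active = melting temperature shift of at least 10% of the positive control shift, at one fixed dose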
* marks the source's active call; other numbers are inactive results.

N=C1S/C(=C\c2cccc3ccccc23)C(=O)N1c1ccc(F)cc1 was read as FAS-TE inh 3, ADAM10 inh -3, proKLK7 act 0, ADAM17 inh -3 and GRIN3A LBD mod 11*.
Screening O=S(=O)(c1ccc(F)cc1F)N1CCN(CCO)CC1 returned FAS-TE inh -4, ADAM10 inh -9, proKLK7 act 0, ADAM17 inh -4 and GRIN3A LBD mod 13*.
For CCCCN1CC(=O)N2[C@H](C[C@@]3(n4ccc5ccccc54)c4ccccc4N(S(=O)(=O)c4ccccc4)[C@@H]23)C1=O the results were ADAM10 inh 4, proKLK7 act -1 and ADAM17 inh 4.
`O=C(NC(NC(=S)Nc1cc(Cl)ccc1Cl)C(Cl)(Cl)Cl)c1ccco1` (stereo unspecified) gave FAS-TE inh 19, ADAM10 inh 6, proKLK7 act 2, ADAM17 inh 1 and GRIN3A LBD mod 14*.
Screening O=C(C1CCCCC1)N1C[C@H](n2cc(-c3ccc(F)cc3)nn2)[C@@H](O)C[C@@H]1c1ccc(Cl)cc1 returned FAS-TE inh 20, ADAM10 inh 9, proKLK7 act 0 and ADAM17 inh 4.
For CN(c1cccnc1)c1ccc(NC(=O)Cc2c[nH]c3ccccc23)cc1Br the results were ADAM10 inh -28, proKLK7 act -2 and ADAM17 inh -10.
Screening CNc1ccc(/C=C/C(=O)c2ccc3c(c2)OCCO3)cc1[N+](=O)[O-] returned FAS-TE inh 2, ADAM10 inh 2, proKLK7 act 0, ADAM17 inh 1 and GRIN3A LBD mod -7.
Screening COP(=O)(O)[C@@H](CC(C)C)NC(=O)OCc1ccccc1 returned ADAM10 inh -1, proKLK7 act 0 and ADAM17 inh -1.
Screening O=C(NC(=S)Nc1ccc(NC(=O)c2cccs2)cc1)c1cc2ccccc2o1 returned FAS-TE inh -7, ADAM10 inh 1, proKLK7 act 0, ADAM17 inh -4 and GRIN3A LBD mod 29*.
Cc1cccc(C)c1NC(=O)CNC(=O)Cc1c[nH]c2ccccc12 was read as FAS-TE inh -4, ADAM10 inh 2, proKLK7 act 1, ADAM17 inh -4 and GRIN3A LBD mod -2.
COc1cc(NC(=O)c2cc3ccccc3cc2OC)ccc1NC(=O)c1cccs1 was read as FAS-TE inh 21, ADAM10 inh -15, proKLK7 act -95, ADAM17 inh 2 and GRIN3A LBD mod 21*.
`O=C(Nc1cccc(Cl)c1)c1nc[nH]c1C(=O)NCc1ccccc1` gave FAS-TE inh -6, ADAM10 inh 2, proKLK7 act 0, ADAM17 inh -2 and GRIN3A LBD mod 17*.
For COc1ccccc1NS(=O)(=O)c1cc(NC(=S)Nc2cc(C)cc(C)c2)ccc1Cl the results were FAS-TE inh 24, ADAM10 inh 0, proKLK7 act 0, ADAM17 inh -4 and GRIN3A LBD mod 20*.
`COC(=O)c1cc(-c2ccc(C)c(C)c2)c(=O)n2c1CCC2` gave ADAM10 inh -47, proKLK7 act 0 and ADAM17 inh -19.
COCCCn1cnn2c(=O)c3ccccc3nc2c1=O was read as ADAM10 inh -19, proKLK7 act 0 and ADAM17 inh -9.
Screening Cc1cc(C(=O)NC2CC(C)(C)Cc3c2cnn3-c2cccc(F)c2)nn1C (stereo unspecified) returned FAS-TE inh -2, ADAM10 inh -7, proKLK7 act 0, ADAM17 inh -3 and GRIN3A LBD mod 12*.
For CCCNC(=O)C[C@H]1CC[C@H]2[C@@H](COc3ccc(NC(=O)c4cncs4)cc3C(=O)N2C)O1 the results were ADAM10 inh 12, proKLK7 act 0 and ADAM17 inh -7.
Screening C#CCNC(=O)C[C@@H]1C[C@@]2(C(=O)OCC)CCCC=C2N(Cc2cccc3ccccc23)C1=O returned FAS-TE inh 3, ADAM10 inh 7, proKLK7 act 1 and ADAM17 inh 6.
COc1cccc(C(=O)Nc2cccc(NC(=O)c3cccs3)c2)c1 was read as FAS-TE inh 6, ADAM10 inh 3, proKLK7 act 0, ADAM17 inh -2 and GRIN3A LBD mod 17*.
For COc1cc(C2c3cc4c(cc3C3OC(=O)C2C3CO)OCO4)cc(OC)c1OC (stereo unspecified) the results were FAS-TE inh -9, ADAM10 inh -2, proKLK7 act 0 and ADAM17 inh -6.
Screening CC(=O)N(c1nc2ccccc2s1)N1C(=O)c2ccccc2C1=O returned ADAM10 inh -6, proKLK7 act -1 and ADAM17 inh -6.
For C=C(c1ccc(OC)cc1)c1ccc(OC)cc1 the results were FAS-TE inh -3, ADAM10 inh 0, proKLK7 act 0, ADAM17 inh 2 and GRIN3A LBD mod -2.
Screening CC(C)(C)OC(=O)N[C@@H](Cc1ccccc1)c1nnc(S(=O)(=O)Cc2ccccc2)o1 returned ADAM10 inh 8, proKLK7 act -1 and ADAM17 inh 1.
`COc1cc(NCCCn2ccc(NC(=O)OCc3ccccc3)nc2=O)cc(OC)c1OC` gave FAS-TE inh -6, ADAM10 inh -13, proKLK7 act 0, ADAM17 inh -3 and GRIN3A LBD mod 17*.
`O=C(COc1cc(Cl)c(Cl)cc1Cl)Nc1ccncc1` gave FAS-TE inh 7, ADAM10 inh 3, proKLK7 act 0, ADAM17 inh -1 and GRIN3A LBD mod 545*.
Screening COc1cc([N+](=O)[O-])ccc1NC(=S)Nc1cc(C(=O)OC(C)C)cc(C(=O)OC(C)C)c1 returned FAS-TE inh 13, ADAM10 inh -131, proKLK7 act 1, ADAM17 inh -36 and GRIN3A LBD mod 12*.
Screening Cc1cc(C)cc(N(CC(=O)NC2CCC(C)CC2)S(=O)(=O)c2ccc(C(C)(C)C)cc2)c1 (stereo unspecified) returned ADAM10 inh -7, proKLK7 act 0 and ADAM17 inh -1.
For COc1ccc(OC)c(NC(=O)Nc2ccc(Cl)cc2)c1 the results were FAS-TE inh 20 and GRIN3A LBD mod 28*.
`COc1ccc(-c2csc(NC(C)=O)n2)cc1OC` gave FAS-TE inh -5, ADAM10 inh -5, proKLK7 act 0, ADAM17 inh -3 and GRIN3A LBD mod 4.
Screening CCOc1ccc2[nH]c(C(=O)N/N=C/c3ccc(OC)cc3)cc2c1 returned FAS-TE inh -1, ADAM10 inh -60, proKLK7 act -26 and ADAM17 inh -32.
`O=C(CN(CCc1ccccc1)S(=O)(=O)c1ccc(Cl)cc1)N/N=C/c1ccc2c(c1)OCO2` gave FAS-TE inh -2, ADAM10 inh 2, proKLK7 act 0, ADAM17 inh -4 and GRIN3A LBD mod 13*.
Screening O=C(NCCc1ccc(C(F)(F)F)cc1)C1CCC(=O)N(CCc2cccc(F)c2)C1 (stereo unspecified) returned FAS-TE inh 2, ADAM10 inh 2, proKLK7 act 0, ADAM17 inh 0 and GRIN3A LBD mod 14*.
For COc1cc(NC(=O)c2ccc(-c3cccc(F)c3)o2)ccc1NC(=O)c1ccccc1Cl the results were FAS-TE inh 25, ADAM10 inh 2, proKLK7 act -2, ADAM17 inh -3 and GRIN3A LBD mod 23*.

Screening data (PubChem BioAssay)
